In PubChem BioAssay (NCI) one finds growth inhibition data, which are given here for 39 compounds.

SMILES strings stand for the structures. Compounds without any hit were thinned out: in the full panel of roughly 79,000, 15% have a hit. Values without a mark were called inactive. Calls of active or inactive are those of the source. No stated cut-off is given here; in the data, active means growth inhibition above about 70%; inactive means the rest.

The nature of assay [1]: NCI Yeast Anticancer Drug Screen. Data for the rad50 strain (AID 155).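 Further: 0% = growth of vehicle-only cultures of the same strain.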 Particulars: S. cerevisiae rad50 strain growth inhibition; at 50.0 µM; stronger effect = higher value. The method in brief: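 Compounds were tested on a yeast strain with an engineered DNA damage repair alteration; the reported value is growth inhibition normalised to vehicle treatment.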
The nature of assay [2]: NCI Yeast Anticancer Drug Screen. Data for the mec2-1 strain (AID 157). Particulars: S. cerevisiae mec2-1 strain, at 50.0 µM, stronger effect = higher value. Summed up:
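Strain: mec2-1 (DNA repair/cell cycle alteration). Compound exposure, then growth measured; inhibition expressed relative to vehicle.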

Assay [3] can be described thus: NCI Yeast Anticancer Drug Screen. Data for the sgs1 mgt1 strain (AID 161).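 Further: 0% = growth of cultures given vehicle only.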 To be noted: S. cerevisiae sgs1 mgt1 strain, at 50.0 µM, stronger effect = higher value. The method in brief:
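Genetically altered yeast, compound exposure, growth inhibition relative to vehicle.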

The nature of assay [4]: NCI Yeast Anticancer Drug Screen. Data for the cln2 rad14 strain (AID 165).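 Further: 0% = growth equal to vehicle treated cultures.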 Particulars: S. cerevisiae cln2 rad14 strain, at 50.0 µM, stronger effect = higher value. Summed up: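 Compounds are applied to the cln2 rad14 yeast strain, and growth is then compared with that of vehicle-treated cultures to give inhibition.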
The nature of assay [5]: NCI Yeast Anticancer Drug Screen. Data for the bub3 strain (AID 167). Particulars: S. cerevisiae bub3 mutant strain, at 50.0 µM, stronger effect = higher value. Summed up: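 Growth of a checkpoint-deficient yeast mutant is measured after compound exposure. Values represent inhibition relative to vehicle.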
Assay [6] in a line: NCI Yeast Anticancer Drug Screen. Data for the mlh1 rad18 strain (AID 175). Particulars: S. cerevisiae mlh1 rad18 strain growth inhibition; at 50.0 µM; stronger effect = higher value. Summed up:
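Read-out is yeast growth inhibition, calculated against vehicle-only controls. The compound was applied to a strain engineered with DNA damage repair alterations.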

As to `CCOC(=O)c1c(Nc2ccccc2O)oc2ccccc12`, the growth inhibition in assay [1] was -0.4%; in assay [2] it was 3.1%; in assay [3], 6.95%; in assay [4] it was 17.6%; in assay [5] it was 6.45%; in assay [6], 11.9%.

As to `Cc1cccc(-c2cc(=O)c3cccnc3[nH]2)c1`, the growth inhibition is 2.05% in assay [1]; -1.45% in assay [2]; 9.35% in assay [3]; 4.05% in assay [4]; -13% in assay [5]; 1.25% in assay [6].

In the case of `CC(OC(C(O)C=O)C(O)C(O)CO)C(=O)N[C@@H](C)C(=O)O` (some centres undefined), the growth inhibition in assay [1] was 6.1%; in assay [2] it was -8.55%; in assay [3], -0.75%; in assay [4] it was -2.45%; in assay [5], -9.2%; in assay [6], 25.8%.

`FC(F)(F)C1=NCCN1`: the growth inhibition in assay [1] is -0.5%; in assay [2], -11.1%; in assay [3], -2.85%; in assay [4] it was 11.4%; in assay [5], -2.45%; in assay [6], -10.3%.

With `C=Nc1ccc([N+](=O)[O-])cc1`, the growth inhibition in assay [1] is 6.9%; in assay [2], 10.2%; in assay [3], -1.3%; in assay [4], 14.6%; in assay [5], -4.75%; in assay [6] it was 26.3%.

For `CCCCCCCCCCCCNC(C)C1=C(O)c2ccccc2C(=O)C1=O` (centres undefined), the growth inhibition was 52.6% in assay [1]; 20.3% in assay [2]; 50% in assay [3]; 25.9% in assay [4]; 15% in assay [5]; 44.9% in assay [6].

With `N#Cc1ccc(N=NN2CCOC2)cc1`, the growth inhibition in assay [1] is 20.6%; in assay [2], 11.4%; in assay [3], -0.7%; in assay [4], 7.7%; in assay [5], 23%; in assay [6], 44.9%.

As for `CCOC(=O)C1C(C)C2(C#N)C(=N)OC1(C)C2(C#N)C#N` (centres undefined), the growth inhibition in assay [1] is 21.5%; in assay [2] it was 19.1%; in assay [3] it was -6.6%; in assay [4], 1.5%; in assay [5], -22.4%; in assay [6], -12.9%.

In the case of `O=S(=O)(O)c1ccc2c(N=Nc3cccc4ccccc34)c(O)c(S(=O)(=O)O)cc2c1`, the growth inhibition in assay [1] was -2.35%; in assay [2], 4.9%; in assay [3] it was -21.3%; in assay [4], 41.2%; in assay [5], -17.8%; in assay [6], 23.1%.

Turning to `COC(=O)Oc1ccccc1C(=O)O`, the growth inhibition in assay [1] is -25.2%; in assay [2], -22.6%; in assay [3], -15.6%; in assay [4], 0.2%; in assay [5] it was -24.6%; in assay [6], -5.55%.

With `Oc1ccc(Br)cc1C=Nc1ccccc1`, the growth inhibition was 26.3% in assay [1]; 18.9% in assay [2]; 40.8% in assay [3]; 29.4% in assay [4]; 26.2% in assay [5]; 14.9% in assay [6].

As for `CN(C)c1ccc2[nH]cc(C(=O)O)c(=O)c2c1`, the growth inhibition in assay [1] is 4.15%; in assay [2], 6.6%; in assay [3] it was 10.3%; in assay [4] it was -1.05%; in assay [5], 28.8%; in assay [6], 7.35%.

Turning to `N/N=C(/C(=O)Nc1cccc(Cl)c1)C(C(=O)c1ccc(O)cc1O)C1OC(=O)c2ccccc21` (centres undefined), the growth inhibition is -17.4% in assay [1]; -14.3% in assay [2]; -8.1% in assay [3]; 0.85% in assay [4]; 6.1% in assay [5]; 20.1% in assay [6].

For `CN(C)c1ccc(/[N+]([O-])=C/c2cccc3ccccc23)cc1`, the growth inhibition in assay [1] was 3.05%; in assay [2], 22.6%; in assay [3], 15.2%; in assay [4] it was -51.9%; in assay [5] it was 60.3%; in assay [6] it was 38.4%.

`O=C(NC(CO)C(=O)O)c1ccccc1` (centres undefined): the growth inhibition in assay [1] is 6.65%; in assay [2], -14.2%; in assay [3] it was -14.5%; in assay [4] it was -44.5%; in assay [5] it was -18.9%; in assay [6] it was -12.9%.

On to `Cc1nc(-c2nc(C)c(C(=O)NN(C)C)s2)sc1C(=O)NN(C)C`, for which the growth inhibition in assay [1] was 28.4%; in assay [2], -7.8%; in assay [3], 23.2%; in assay [4], 23.7%; in assay [5], 3.1%; in assay [6], 22%.

`COC(=O)C1OC(n2ccc(=O)[nH]c2=O)C(OC(C)=O)C(OC(C)=O)C1OC(C)=O` (centres undefined): the growth inhibition in assay [1] is 2.2%; in assay [2], -3.4%; in assay [3] it was -1.3%; in assay [4] it was -9.55%; in assay [5], 1.45%; in assay [6] it was 6.6%.

Turning to `Cc1cc(NCCN(C(C)C)C(C)C)nc(Nc2nc3ccc(Cl)cc3[nH]2)n1`, the growth inhibition in assay [1] was -13%; in assay [2], -16.5%; in assay [3] it was -10.2%; in assay [4], -45.2%; in assay [5], 1.95%; in assay [6], -44.5%.

Regarding `Cc1cc(S(=O)(=O)Nc2nnc3cc(C(F)(F)F)cc(C)n23)c(S)cc1Cl`, the growth inhibition in assay [1] is -19.6%; in assay [2], -26.8%; in assay [3], -38.1%; in assay [4], -15.8%; in assay [5], -19.9%; in assay [6] it was -14.2%.

Take `Cc1cccc(C)c1NCC(=O)NN`: the growth inhibition was 9.5% in assay [1]; 6.05% in assay [2]; 0.85% in assay [3]; -22.9% in assay [4]; 5.85% in assay [5]; 8.55% in assay [6].

Take `NC(=S)c1cc[n+]([O-])cc1`: the growth inhibition is 8.65% in assay [1]; 2.55% in assay [2]; 5.4% in assay [3]; -11.2% in assay [4]; -7.2% in assay [5]; -3.8% in assay [6].

With `CC(=O)Nc1ccc(S(=O)(=O)[N-]C2C(=O)c3ccccc3C(=O)C2[n+]2ccccc2)cc1` (centres undefined), the growth inhibition in assay [1] was 25.4%; in assay [2], 23.1%; in assay [3], 28%; in assay [4] it was -0.35%; in assay [5] it was 27.8%; in assay [6] it was -1.8%.

With `Nc1nnc2nc(CC(=O)c3ccccc3[N+](=O)[O-])c(CC(=O)c3ccccc3[N+](=O)[O-])nn12`, the growth inhibition in assay [1] was 1%; in assay [2], 6.05%; in assay [3], 18.1%; in assay [4], -13.3%; in assay [5] it was -27.4%; in assay [6], 8.8%.

On to `Cc1cc(OC(=O)c2ccccc2)c(C)c(C)c1OC(=O)c1ccccc1`, for which the growth inhibition in assay [1] is 6.15%; in assay [2], -7.95%; in assay [3] it was 15.2%; in assay [4], 9.2%; in assay [5], 8.4%; in assay [6], 21.1%.

Regarding `CC(=O)NC1C(OCc2ccccc2)OC(CO)C(O)C1OC(C)C(=O)NC(C)C(=O)N[C@@H](CCC(=O)OCCCNC1c2ccccc2Nc2cccc([N+](=O)[O-])c21)C(N)=O` (some centres undefined), the growth inhibition is 63.4% in assay [1]; 82.7% (active) in assay [2]; 78.2% (active) in assay [3]; 83.5% (active) in assay [4]; 11.7% in assay [5]; 77.8% (active) in assay [6].

Regarding `COC(=O)[C@H]1[C@H]2C[C@@H]3c4[nH]c5cc(OC)ccc5c4CCN3C[C@H]2C[C@@H](OC(=O)c2cc(OC)c(OC)c(OC)c2)[C@@H]1OC`, the growth inhibition in assay [1] was 16.5%; in assay [2] it was -14.2%; in assay [3], -8.9%; in assay [4] it was -3.65%; in assay [5] it was 25.7%; in assay [6], 12.8%.

In the case of `COc1ccc(N2N=NN(C(C)C)/C2=C(/Cl)c2nnnn2-c2ccc(OC)cc2)cc1`, the growth inhibition in assay [1] is 25.8%; in assay [2], 42.9%; in assay [3] it was 33.8%; in assay [4], 19.1%; in assay [5], 24.9%; in assay [6], 39.3%.

Consider `CN(C)Cc1cc(C(=O)/C=C/c2ccc(Cl)cc2)cc(CN(C)C)c1O`, for which the growth inhibition in assay [1] is -27.6%; in assay [2] it was -22.1%; in assay [3] it was -20.9%; in assay [4] it was -44.2%; in assay [5], 1.2%; in assay [6], -18.1%.

Take `N/N=C1\C(Cl)=C(Cl)c2ccccc21`: the growth inhibition was 6.65% in assay [1]; -6.35% in assay [2]; 10.2% in assay [3]; -11.8% in assay [4]; 2.95% in assay [5]; 8.3% in assay [6].

For the compound `Cc1ccc([N+](=O)[O-])cc1NC(=O)COc1ccc(Cl)cc1Cl`, the growth inhibition in assay [1] is 6.25%; in assay [2], 0.55%; in assay [3] it was 13.5%; in assay [4] it was 10.2%; in assay [5] it was 1.85%; in assay [6] it was 1.15%.

Turning to `CCN(C(=S)Nc1cccc(OC)c1)c1ccccc1`, the growth inhibition in assay [1] was -17.2%; in assay [2], -36.9%; in assay [3], 18%; in assay [4], -1.45%; in assay [5] it was -17.1%; in assay [6] it was -6.8%.

For the compound `CCOC(=O)C(C)(C)O`, the growth inhibition is 18.8% in assay [1]; 14% in assay [2]; 1.05% in assay [3]; -35.9% in assay [4]; 9.05% in assay [5]; 19.2% in assay [6].

Take `C(=C\c1ncc(-c2ccccc2)cc1-c1ccccc1)/c1ccccc1`: the growth inhibition in assay [1] is -12.3%; in assay [2], -20.8%; in assay [3], 5.8%; in assay [4] it was -6.8%; in assay [5], 0.75%; in assay [6], -1.9%.

Regarding `CCOC(=O)C(O)Cc1cnc2ccccc2n1` (centres undefined), the growth inhibition in assay [1] is -1.45%; in assay [2], -13.3%; in assay [3], -12.3%; in assay [4] it was -13.3%; in assay [5] it was -11.1%; in assay [6], 7.55%.

With `CCOC(=O)c1cc(-n2nnc3ccccc32)cn1C`, the growth inhibition is -4.7% in assay [1]; -23.4% in assay [2]; 0.35% in assay [3]; -3.6% in assay [4]; 19.4% in assay [5]; -0.65% in assay [6].

As for `O=C(O)CNc1cc(-c2ccccc2)nc(NCC(=O)O)n1`, the growth inhibition was -53.7% in assay [1]; -12.3% in assay [2]; 4.45% in assay [3]; 17.8% in assay [4]; -29.1% in assay [5]; 25.4% in assay [6].

Take `CCOC(=O)c1sc2nc(-c3ccccc3)nn2c1CBr`: the growth inhibition in assay [1] is 17.1%; in assay [2], 3.95%; in assay [3] it was 11.9%; in assay [4] it was 24.1%; in assay [5], 18.6%; in assay [6], 49.4%.

Regarding `C1=C\CCCC/C=C/CC/1`, the growth inhibition was 1.2% in assay [1]; -4.75% in assay [2]; -13.1% in assay [3]; 5.3% in assay [4]; 0.75% in assay [5]; 10.7% in assay [6].

Consider `CCOc1ccccc1NC(=O)Nc1ccccc1Cl`, for which the growth inhibition in assay [1] is -0.1%; in assay [2], -2.15%; in assay [3], 23.1%; in assay [4] it was -18.3%; in assay [5], 7.5%; in assay [6] it was 21.3%.
